# Assay outcomes (PubChem BioAssay)
# HTR5A inv ag: inverse agonist of human HTR5A in OPRM1-OPRD1 counter-screen | HTR5A cell line, luminescence, inverse agonism | inhibition, % at 9.3 µM | 340,000 compounds, 0.083% hits; in the data active means inhibition mostly above about 23%, no sharp cut-off; inactive means mostly below about 18%;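 further: 0% = cells with DMSO and 100% = no-cell wells with DMSO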
# OPRM1-OPRD1 ag: OPRM1-OPRD1 heterodimerization agonism; P35372+P41143; cells, luminescence; activation, % at 9.3 µM; 340,000 compounds, 0.3% hits; AID 504326; in the data active means activation above about 18%;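 further: 0% = vehicle-treated cells and 100% = reference agonist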
# Target sequence (P35372 whole entry, looked up): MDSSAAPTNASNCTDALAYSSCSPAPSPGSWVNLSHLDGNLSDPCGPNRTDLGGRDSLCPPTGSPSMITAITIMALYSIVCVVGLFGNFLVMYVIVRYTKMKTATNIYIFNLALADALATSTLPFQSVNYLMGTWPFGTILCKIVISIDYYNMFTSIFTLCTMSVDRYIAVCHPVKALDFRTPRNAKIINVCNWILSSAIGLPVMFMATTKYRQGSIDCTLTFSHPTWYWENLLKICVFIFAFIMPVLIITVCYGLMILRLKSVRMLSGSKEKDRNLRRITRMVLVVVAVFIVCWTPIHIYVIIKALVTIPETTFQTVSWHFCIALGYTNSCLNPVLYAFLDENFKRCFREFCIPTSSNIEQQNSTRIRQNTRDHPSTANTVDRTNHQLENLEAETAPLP
# Target sequence (P41143 whole entry, looked up): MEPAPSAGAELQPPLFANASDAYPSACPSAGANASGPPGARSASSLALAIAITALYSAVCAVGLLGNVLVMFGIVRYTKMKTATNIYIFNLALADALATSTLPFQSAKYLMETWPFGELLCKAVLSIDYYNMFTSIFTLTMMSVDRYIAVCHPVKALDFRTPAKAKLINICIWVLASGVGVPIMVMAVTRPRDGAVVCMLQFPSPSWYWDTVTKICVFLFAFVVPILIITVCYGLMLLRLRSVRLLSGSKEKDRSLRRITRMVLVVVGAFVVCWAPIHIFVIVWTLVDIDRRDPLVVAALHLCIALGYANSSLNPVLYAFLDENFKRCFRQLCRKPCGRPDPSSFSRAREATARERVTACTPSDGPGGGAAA
# HTR5A ag ctr: activates human HTR5A in OPRM1-OPRD1 agonist counter-screen; 340,000 compounds, 0.61% hits; HTR5A agonist assay, luminescence, cell-based; activation, % at 9.3 µM; P47898; in the data active means activation mostly above about 9.5%, no sharp cut-off; inactive means mostly below about 7.6%;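 further: 0% = cells with vehicle only and 100% = reference agonist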
# OPRM1-OPRD1 inv: inverse agonist of human OPRM1-OPRD1 heterodimerization. P35372+P41143. cell-based MOR-DOR heterodimer luminescence, inverse agonism. inhibition, % at 9.3 µM. 340,000 compounds, 0.21% hits. AID 504357; in the data active means inhibition above about 22%, passing the limit was not always enough;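 further: 0% = cells with DMSO and 100% = wells without cells with DMSO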
# * hit, by the source's call. Compounds with a hit are over-represented: about 1.1% of the library has one in this group of screens.
SMILES,HTR5A inv ag,OPRM1-OPRD1 ag,HTR5A ag ctr,OPRM1-OPRD1 inv
O=C(COC(=O)c1cc(S(=O)(=O)NCc2ccccc2)ccc1O)NCc1ccccc1,-20,-2,6,8
CSc1ncccc1C(=O)Nc1cc(Cl)ccc1N1CCOCC1,6,-1,-2,4
Cc1ccc(C(=O)NCC(=O)N2CCC(Cc3ccccc3)CC2)cc1,-25,1,7,-4
COc1cccc(C(=O)Nc2ccc(NC(=O)c3cc4ccccc4o3)c(OC)c2)c1,-50,7,13*,-36
O=C(NCc1ccccc1F)C(c1ccccc1)c1ccccc1,3,-2,-1,7
Cc1ccc(NC(=O)c2ccc(NC(=O)c3ccccc3)cc2)cc1C,-2,5,13*,-24
COc1ccccc1N(CC(=O)NCCSCc1ccccc1Cl)S(C)(=O)=O,7,-1,-2,6
CC(C)c1ccc(OCC(O)CNC(C)c2ccccc2)cc1 (stereo not given),-41,4,12*,-18
CSCC(C)N1CCC(CCC(=O)NC2CC2)CC1 (stereo not given),9,-4,12*,20
Cc1c(C(=O)NC2CCCCC2)sc2ncnc(N3CCN(c4ccccc4)CC3)c12,14,-2,11*,10
COc1ccc(NS(=O)(=O)c2cccc(C(=O)NC3CCN(Cc4ccccc4)CC3)c2)cc1,-7,1,1,-4
Cc1cc(C)c(O)c(CN(C)Cc2cc(Cl)cc(Cl)c2O)c1,-53,4,13*,-20
Cc1ccc2[nH]c(C(=O)NCCN3CCCC3)cc2c1,-9,1,2,-7
O=C(N/N=C/c1cc(Cl)ccc1O)c1ccccc1Br,-35,5,12*,-35
O=S(=O)(c1ccc2c(c1)OCCO2)N1CCN(Cc2ccccc2)CC1,-14,-1,14*,4
O=C(NCc1cnn(-c2ccccc2)c1)C1CCC(=O)N(C2CC2)C1 (stereo not given),-9,-1,-3,7
COc1cccc(NC(=O)Nc2nc(-c3ccc(OC)c(OC)c3)cs2)c1,-68,29*,25*,-154
Cc1ccc(N(NC(=O)C(O)(c2ccccc2)c2ccccc2)C(=O)CCl)cc1,11,31*,48*,-162
CC(C)c1ccc(C2C3=C(COC3=O)Nc3cc4c(cc32)OCO4)cc1 (stereo not given),-45,11,17*,-51
CC(=O)Nc1ccc(Nc2nc3ccccc3nc2NS(=O)(=O)c2ccccc2)cc1,13,-2,12*,12
O=C(N[C@@H](Cc1ccccc1)C(=O)OCc1ccccc1)c1nc[nH]c1C(=O)N1CCN(c2ccccc2)CC1,-32,3,13*,-16
C[C@H](CO)N1C[C@H](C)[C@@H](CN(C)Cc2ccc(Cl)c(Cl)c2)Oc2ccc(NC(=O)Cn3cnnn3)cc2C1=O,-8,-5,0,22
Cn1c(=O)[nH]c(=O)c2c1nc(N1CCCCC1)n2CC(O)COc1ccc([N+](=O)[O-])cc1 (stereo not given),-12,-3,4,14
COc1c(F)c(F)c(C(=O)Nc2ccc(N3CCN(Cc4ccccc4)CC3)cc2)c(F)c1F,-40,5,9.8*,-30
O=C(NCc1nnnn1-c1ccc(F)c(F)c1)c1ccc2c(c1)OCO2,-12,1,4,-7
SMILES,HTR5A inv ag,OPRM1-OPRD1 ag,HTR5A ag ctr,OPRM1-OPRD1 inv
CCC(NC(=O)Nc1nnc(C(F)(F)F)s1)(C(F)(F)F)C(F)(F)F,-37,2,12*,-14
COc1ccc(-n2c(CN3CCN(c4ccccc4OC)CC3)nc3ccc([N+](=O)[O-])cc3c2=O)c(OC)c1,-39,-2,9.9*,10
Cc1ccc(C)c(NC(=O)CCC(=O)NN=C2CCCC2)c1,9,0,-3,1
COc1cccc(NC(=O)CN(C)C(=O)/C=C/c2cn(-c3ccccc3)nc2-c2ccc(OC)c(OC)c2)c1,7,1,-3,-4
Cc1ccc(S(=O)(=O)NN=C2CCC(C(C)(C)C)CC2)cc1[N+](=O)[O-] (stereo not given),-36,-1,10,6
CC(/C=C/c1ccc(O)cc1)=NNc1ccccc1,-7,-1,2,6
CCCC1(C(=O)OCC)NC(c2ccco2)C2C(=O)N(C)C(=O)C21 (stereo not given),-6,-1,2,7
COCCNC(=O)[C@H]1N2C(=O)c3ccccc3C2SC1(C)C (stereo not given in full),5,-3,-1,13
COc1ccc(NC(=O)COC(=O)[C@@H]2CCCN2S(=O)(=O)c2ccccc2F)c(OC)c1,-16,-1,6,6
CC1(C)Cc2c(c(=S)nc(-c3ccccc3)n2Cc2cccnc2)CO1,4,-2,-1,11
C/C(=N\N)c1c(-c2ccccc2)c2cc(C)ccc2[nH]c1=O,-15,0,1,0
O=[N+]([O-])c1ccc2[nH]ncc2c1,-34,-2,12*,11
Cc1ccnc(NS(=O)(=O)c2ccc(Oc3ccccc3)cc2)c1,0,-2,7,9
COc1ccccc1NC(=S)NC(=O)c1ccc(Cn2cc(Br)cn2)cc1,-4,11,13*,-77
O=C(O)CC1(CC(=O)Nc2ccc(C(F)(F)F)cc2)CCCC1,-36,-1,9.5*,5
CCOc1cc2c(cc1OCC)CN(C(=O)c1cccc(S(=O)(=O)N3CCCC3)c1)CC2,22,-3,-9,13
O=C(O)/C=C/C(=O)N1CCN(c2ccccc2F)CC1,16,-3,-2,15
COc1ccc(N(CC(=O)NCc2ccco2)C(=O)CCC(=O)Nc2nccs2)cc1,-8,-1,3,8
CCn1cc(C(=O)NC(=S)Nc2ccccc2Br)cn1,10,1,-4,-2
Cc1ccc(C)c(N2CCN(C(=O)CCCOc3cc(=O)n(C)c4ccccc34)CC2)c1,24,-1,3,4
CC(C(=O)N1CCN(c2ccccc2)CC1)c1ccc([N+](=O)[O-])cc1 (stereo not given),3,-3,-1,15
C=CCNC(=S)N/N=C(\C)c1ccccn1,13,-7,-5,35*
Cc1cccc(N(CC(=O)NCc2ccc(F)cc2)C(=O)c2ccco2)c1,0,-2,0,14
O=S(=O)(/C=C/C=C/S(=O)(=O)c1ccccc1)c1ccccc1,18,-8,-5,36
COc1ccc(CC(=O)Nc2cccc(-c3nnc(-c4cccc(C)c4)o3)c2)cc1OC,-26,1,-11,-4
SMILES,HTR5A inv ag,OPRM1-OPRD1 ag,HTR5A ag ctr,OPRM1-OPRD1 inv
CCCCNc1c(-c2ccc(OC)c(Sc3ccc(OC)cc3)c2)nc2ccccn12,-28,11,11*,-64
CCOC(=O)c1ccc2c(c1)N(Cc1ccccc1C)C(=O)c1ccccc1S2=O (stereo not given),-32,-1,9.5*,7
Cc1cc(CC(=O)O)n(C)c1C(=O)c1ccc(Cl)cc1,-40,-2,9.7*,13
Cc1cccc(C)c1OCC(=O)NC1CC1,-6,-2,3,9
CCOC(=O)C(C)Oc1cccc2c(=O)n(CC(=O)NCc3ccc4c(c3)OCO4)ccc12 (stereo not given),-19,-1,12*,6
N#Cc1ccc(OCC(=O)Nc2ccc(N3CCCC3)cc2)cc1,-7,-1,2,5
Cc1nn(C2CCS(=O)(=O)C2)c2nc(C3CC3)cc(C(=O)Nc3cccc(C#N)c3)c12 (stereo not given),-10,0,4,-2
